Columns and labels:
[1] = biological target: T1, Serine/threonine-protein kinase TBK1 (Homo sapiens) (UniProt Q9UHD2); settings: at 1 µM
T1 sequence (whole entry): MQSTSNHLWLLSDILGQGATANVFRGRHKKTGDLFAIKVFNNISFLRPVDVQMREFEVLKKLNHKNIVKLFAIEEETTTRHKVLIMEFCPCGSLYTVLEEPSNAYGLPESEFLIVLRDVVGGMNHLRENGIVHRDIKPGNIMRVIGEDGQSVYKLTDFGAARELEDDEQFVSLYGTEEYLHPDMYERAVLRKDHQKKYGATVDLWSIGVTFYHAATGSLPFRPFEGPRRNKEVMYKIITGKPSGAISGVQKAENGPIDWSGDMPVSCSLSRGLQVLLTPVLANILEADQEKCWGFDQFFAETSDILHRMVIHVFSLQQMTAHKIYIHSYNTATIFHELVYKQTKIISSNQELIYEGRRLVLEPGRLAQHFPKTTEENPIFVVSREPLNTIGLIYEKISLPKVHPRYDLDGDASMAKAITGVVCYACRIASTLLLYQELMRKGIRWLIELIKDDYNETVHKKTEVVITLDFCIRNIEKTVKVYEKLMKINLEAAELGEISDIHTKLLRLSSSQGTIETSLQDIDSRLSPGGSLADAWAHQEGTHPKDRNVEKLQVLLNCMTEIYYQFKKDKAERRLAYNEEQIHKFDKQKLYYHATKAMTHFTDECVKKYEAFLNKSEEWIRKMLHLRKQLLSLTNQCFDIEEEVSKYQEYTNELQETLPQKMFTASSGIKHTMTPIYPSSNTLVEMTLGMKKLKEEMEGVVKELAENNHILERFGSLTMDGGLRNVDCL

[2] = biological target: T1, Serine/threonine-protein kinase TBK1 (Homo sapiens); settings: at 10 µM
[3] = biological target: T2, TGF-beta receptor type-1 (Homo sapiens) (UniProt P36897); settings: at 1 µM
T2 sequence (whole entry): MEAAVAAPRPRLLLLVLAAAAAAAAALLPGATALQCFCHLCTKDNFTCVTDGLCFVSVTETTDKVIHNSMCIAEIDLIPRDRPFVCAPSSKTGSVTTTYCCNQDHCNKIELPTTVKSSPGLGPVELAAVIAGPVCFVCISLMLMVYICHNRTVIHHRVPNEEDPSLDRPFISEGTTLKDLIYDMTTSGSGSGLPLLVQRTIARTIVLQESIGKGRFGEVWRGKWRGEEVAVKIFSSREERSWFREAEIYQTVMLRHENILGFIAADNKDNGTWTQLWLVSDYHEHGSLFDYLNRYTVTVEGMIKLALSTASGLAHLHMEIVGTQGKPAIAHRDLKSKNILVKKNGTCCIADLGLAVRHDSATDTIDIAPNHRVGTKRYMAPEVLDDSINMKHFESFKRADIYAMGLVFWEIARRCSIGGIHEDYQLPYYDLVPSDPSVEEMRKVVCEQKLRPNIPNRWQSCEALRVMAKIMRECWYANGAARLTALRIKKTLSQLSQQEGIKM

[4] = biological target: T2, TGF-beta receptor type-1 (Homo sapiens); settings: at 10 µM
[5] = biological target: Insulin-like growth factor 1 receptor (Homo sapiens) (UniProt P08069); settings: at 1 µM
[6] = biological target: Insulin-like growth factor 1 receptor (Homo sapiens) (UniProt P08069); settings: at 10 µM
[7] = biological target: T3, Inhibitor of nuclear factor kappa-B kinase subunit alpha (Homo sapiens) (UniProt O15111); settings: at 10 µM
T3 sequence (whole entry): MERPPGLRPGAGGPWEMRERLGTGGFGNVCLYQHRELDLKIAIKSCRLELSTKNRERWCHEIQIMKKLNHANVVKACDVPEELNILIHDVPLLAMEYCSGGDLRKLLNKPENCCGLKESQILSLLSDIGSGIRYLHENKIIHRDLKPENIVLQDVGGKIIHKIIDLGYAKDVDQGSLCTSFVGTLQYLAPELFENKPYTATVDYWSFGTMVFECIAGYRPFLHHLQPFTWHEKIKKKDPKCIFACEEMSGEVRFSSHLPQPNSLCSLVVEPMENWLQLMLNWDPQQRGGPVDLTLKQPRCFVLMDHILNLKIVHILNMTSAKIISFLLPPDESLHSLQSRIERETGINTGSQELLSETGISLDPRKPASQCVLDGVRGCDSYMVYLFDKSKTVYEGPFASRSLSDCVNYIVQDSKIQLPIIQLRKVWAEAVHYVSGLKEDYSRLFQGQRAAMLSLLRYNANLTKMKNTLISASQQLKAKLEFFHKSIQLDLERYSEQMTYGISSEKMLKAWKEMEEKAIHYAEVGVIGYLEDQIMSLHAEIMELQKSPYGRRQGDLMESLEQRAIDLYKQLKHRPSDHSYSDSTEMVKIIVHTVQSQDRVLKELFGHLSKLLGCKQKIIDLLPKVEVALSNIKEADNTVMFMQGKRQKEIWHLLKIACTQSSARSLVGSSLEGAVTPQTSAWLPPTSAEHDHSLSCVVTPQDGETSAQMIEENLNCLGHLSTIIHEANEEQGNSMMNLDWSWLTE

[8] = biological target: T4, Inhibitor of nuclear factor kappa-B kinase subunit beta (Homo sapiens) (UniProt O14920); settings: at 1 µM
T4 sequence (whole entry): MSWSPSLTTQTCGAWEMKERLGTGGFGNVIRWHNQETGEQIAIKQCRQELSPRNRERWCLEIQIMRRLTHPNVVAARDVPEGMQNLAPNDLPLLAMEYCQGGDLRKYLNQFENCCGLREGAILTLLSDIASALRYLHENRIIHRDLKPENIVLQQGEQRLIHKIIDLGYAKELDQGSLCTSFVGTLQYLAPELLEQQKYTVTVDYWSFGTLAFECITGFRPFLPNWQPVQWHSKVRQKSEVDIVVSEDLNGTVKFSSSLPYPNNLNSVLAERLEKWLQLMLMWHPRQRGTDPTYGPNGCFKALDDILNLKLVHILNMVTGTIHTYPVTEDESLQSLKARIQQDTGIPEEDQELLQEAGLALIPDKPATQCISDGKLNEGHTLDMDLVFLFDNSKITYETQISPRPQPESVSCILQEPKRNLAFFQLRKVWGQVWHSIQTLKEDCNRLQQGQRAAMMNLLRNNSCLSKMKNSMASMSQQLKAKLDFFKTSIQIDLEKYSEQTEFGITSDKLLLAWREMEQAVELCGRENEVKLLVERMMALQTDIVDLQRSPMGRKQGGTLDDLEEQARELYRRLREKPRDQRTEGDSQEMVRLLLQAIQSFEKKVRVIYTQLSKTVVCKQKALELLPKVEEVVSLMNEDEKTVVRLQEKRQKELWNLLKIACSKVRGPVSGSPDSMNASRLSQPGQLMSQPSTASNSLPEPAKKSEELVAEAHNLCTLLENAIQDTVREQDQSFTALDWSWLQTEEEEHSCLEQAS

[9] = biological target: T4, Inhibitor of nuclear factor kappa-B kinase subunit beta (Homo sapiens); settings: at 10 µM
[10] = biological target: Insulin receptor (Homo sapiens) (UniProt P06213); settings: at 1 µM
Chain of Insulin receptor (Homo sapiens) (P06213 28-758 limits assumed): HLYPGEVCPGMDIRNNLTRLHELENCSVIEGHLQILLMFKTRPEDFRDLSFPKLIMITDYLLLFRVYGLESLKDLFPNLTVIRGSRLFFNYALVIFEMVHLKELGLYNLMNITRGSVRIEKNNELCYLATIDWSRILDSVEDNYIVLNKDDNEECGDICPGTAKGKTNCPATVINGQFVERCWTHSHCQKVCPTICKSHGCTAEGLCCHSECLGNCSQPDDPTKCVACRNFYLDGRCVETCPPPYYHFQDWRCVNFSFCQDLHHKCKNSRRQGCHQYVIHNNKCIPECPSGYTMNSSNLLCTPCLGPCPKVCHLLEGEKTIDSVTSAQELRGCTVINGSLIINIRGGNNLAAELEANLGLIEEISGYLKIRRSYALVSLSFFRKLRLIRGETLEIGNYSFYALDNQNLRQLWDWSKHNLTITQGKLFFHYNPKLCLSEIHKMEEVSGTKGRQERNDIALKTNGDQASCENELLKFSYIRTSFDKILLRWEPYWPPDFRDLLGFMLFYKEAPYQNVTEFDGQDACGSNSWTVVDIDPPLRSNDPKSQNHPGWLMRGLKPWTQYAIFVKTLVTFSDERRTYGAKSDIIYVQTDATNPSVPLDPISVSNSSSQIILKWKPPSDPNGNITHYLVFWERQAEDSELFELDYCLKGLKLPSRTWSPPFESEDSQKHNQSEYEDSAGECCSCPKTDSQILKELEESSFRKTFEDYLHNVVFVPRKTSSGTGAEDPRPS
Chain of Insulin receptor (Homo sapiens) (P06213 763-1382 limits assumed): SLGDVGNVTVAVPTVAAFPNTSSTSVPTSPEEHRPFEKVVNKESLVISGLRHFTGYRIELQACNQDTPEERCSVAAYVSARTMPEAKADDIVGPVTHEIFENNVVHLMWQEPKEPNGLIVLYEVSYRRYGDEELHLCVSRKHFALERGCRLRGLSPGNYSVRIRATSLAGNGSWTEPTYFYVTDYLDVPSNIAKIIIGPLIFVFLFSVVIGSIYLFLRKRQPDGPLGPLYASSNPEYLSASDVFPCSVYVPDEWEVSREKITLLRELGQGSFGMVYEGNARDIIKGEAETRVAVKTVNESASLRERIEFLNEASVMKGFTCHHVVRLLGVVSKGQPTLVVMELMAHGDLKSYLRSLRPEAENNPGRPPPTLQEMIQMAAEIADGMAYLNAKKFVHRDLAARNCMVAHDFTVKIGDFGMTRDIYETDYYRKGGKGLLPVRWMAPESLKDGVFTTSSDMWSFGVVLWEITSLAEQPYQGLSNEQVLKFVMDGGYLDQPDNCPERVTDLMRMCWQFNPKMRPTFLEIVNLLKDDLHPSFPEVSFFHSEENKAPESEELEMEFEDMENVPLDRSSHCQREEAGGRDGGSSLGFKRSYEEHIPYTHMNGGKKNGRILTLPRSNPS

Chain of Insulin-like growth factor 1 receptor (Homo sapiens) (P08069 31-736 limits assumed): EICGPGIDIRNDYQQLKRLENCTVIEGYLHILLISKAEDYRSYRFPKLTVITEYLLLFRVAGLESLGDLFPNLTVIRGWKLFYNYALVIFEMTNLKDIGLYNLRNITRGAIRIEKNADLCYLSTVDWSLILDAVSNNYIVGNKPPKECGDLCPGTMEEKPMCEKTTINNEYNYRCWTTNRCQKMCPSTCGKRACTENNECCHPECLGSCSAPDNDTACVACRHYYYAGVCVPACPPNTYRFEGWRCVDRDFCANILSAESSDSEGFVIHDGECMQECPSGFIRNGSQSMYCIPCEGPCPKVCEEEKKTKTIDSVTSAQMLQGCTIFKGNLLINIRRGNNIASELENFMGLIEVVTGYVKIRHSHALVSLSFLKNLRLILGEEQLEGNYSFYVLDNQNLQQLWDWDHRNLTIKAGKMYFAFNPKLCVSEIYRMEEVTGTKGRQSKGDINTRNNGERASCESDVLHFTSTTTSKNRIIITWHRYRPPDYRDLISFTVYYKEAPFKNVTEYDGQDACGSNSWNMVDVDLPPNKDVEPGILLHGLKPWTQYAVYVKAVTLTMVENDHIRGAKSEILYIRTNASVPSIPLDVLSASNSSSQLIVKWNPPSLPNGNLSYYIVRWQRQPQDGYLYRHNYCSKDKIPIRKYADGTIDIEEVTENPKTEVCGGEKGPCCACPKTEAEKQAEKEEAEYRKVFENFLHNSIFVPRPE
Chain of Insulin-like growth factor 1 receptor (Homo sapiens) (P08069 741-1367 limits assumed): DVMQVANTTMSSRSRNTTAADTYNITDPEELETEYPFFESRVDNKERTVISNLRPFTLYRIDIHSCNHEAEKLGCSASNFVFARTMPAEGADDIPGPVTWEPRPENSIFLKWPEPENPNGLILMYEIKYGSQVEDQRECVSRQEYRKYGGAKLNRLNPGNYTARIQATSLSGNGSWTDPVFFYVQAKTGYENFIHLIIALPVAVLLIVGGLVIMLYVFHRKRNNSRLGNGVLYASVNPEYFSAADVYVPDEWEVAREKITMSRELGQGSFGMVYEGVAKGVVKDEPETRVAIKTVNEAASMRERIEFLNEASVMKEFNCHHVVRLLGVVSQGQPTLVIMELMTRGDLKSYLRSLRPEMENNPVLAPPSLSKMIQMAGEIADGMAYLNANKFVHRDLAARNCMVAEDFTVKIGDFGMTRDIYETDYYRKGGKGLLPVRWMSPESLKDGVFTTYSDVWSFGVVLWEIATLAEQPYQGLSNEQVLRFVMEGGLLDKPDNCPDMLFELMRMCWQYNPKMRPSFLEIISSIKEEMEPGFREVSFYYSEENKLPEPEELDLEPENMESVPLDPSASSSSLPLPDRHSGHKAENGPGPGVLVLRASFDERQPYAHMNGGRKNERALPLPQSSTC

**Q.** How did the residual activity [1] turn out when `COc1ccc(C(=O)Nc2sc3c(c2C(N)=O)CCCC3)cc1OC` was run?
**A.** 72%

**Q.** And the residual activity [2]?
**A.** 71%

**Q.** What about the residual activity [3] of the same compound?
**A.** 71%

**Q.** And the residual activity [4]?
**A.** 92%

**Q.** What about the residual activity [5] of the same compound?
**A.** 87%

**Q.** What about the residual activity [6] of the same compound?
**A.** 88%

**Q.** What about the residual activity [7] of the same compound?
**A.** 113%

**Q.** And the residual activity [8]?
**A.** 99%

**Q.** What about the residual activity [9] of the same compound?
**A.** 88%

**Q.** And the residual activity [10]?
**A.** 105%
